Laboratory results reported in PubChem BioAssay (EPA / NIEHS).
Inconclusive results are not listed. Calls of active or inactive are those of the source. Rule for the calls, unless noted: active = hit-call score of the fitted dose curve at least 0.9, where 1 is the maximum; inactive = score below 0.9.

Test system: not listed separately
Experiment: IUF_NPC2-5_viability_120hr: Viability Assessment at 120 hours in the Leibniz Research Institute for Environmental Medicine (IUF) Neural Progenitor Cell Migration and Differentiation Assay (NPC2-5) (AID 2284312)
Conditions: not given
Experimental: IUF_NPC2-5 is a cell-based, multiplexed assay that uses hNPC, a human primary neural progenitor cells, with measurements taken at 72 or 120 hours after chemical dosing in a 96-well plate. Human neural progenitor cells (hNPC) are generated from human fetal brain cortex at gestational week (GW) 16-19. In the neural progenitor cell migration and differentiation assay (NPC2-5), hNPCs grown as spheres are plated on an extracellular matrix and migrate and differentiate out of the sphere core. The processes radial glia migration, neuronal and oligodendrocyte migration as well as neuronal differentiation, neuronal morphology and oligodendrocyte differentiation are studied using automated phase contrast imaging and automated fluorescence imaging in combination with high content image analysis. In parallel, the cell viability is assessed using an alamar blue viability assay and the cytotoxicity using a lactate dehydrogenase dependent membrane integrity assay.IUF_NPC2-5_viability_120hr is one of 12 assay components measured from the IUF_NPC2-5 assay. It is designed to measure cell viability assessed as mitochondria-dependent reduction of resazurin to resorufin using the alamar blue viability assay. The viability is measured as a fluorescence signal (relative fluorescence unit) in a multiplate reader. Data from the IUF_NPC2-5_viability_120hr component was analyzed at the endpoint IUF-NPC2-5_viability_120hr in the positive analysis fitting direction relative to DMSO as the negative control and baseline of activity. Using a type of viability reporter, gain or loss-of-signal activity can be used to understand viability effects.
Culture protocol: After the cell expansion period the cells are cultured for up to four weeks in which they are passaged every week as described in 3.6. Between one to three days after passaging spheres at a size of 0.3 mm are picked for the test method. For the assessment of neural progenitor cell migration and differentiation, the spheres are plated on poly-D-lysine/laminin coated 96-well flat bottom plates in differentiation medium (N2) to initiate migration and differentiation. Thereby one 0.3 mm big sphere is plated in the middle of a well. The differentiation medium consists of DMEM and Ham's F12 at a ratio of 3 to 1 supplemented with 1% N2 and 1% penicillin and streptomycin. Within 5 days NPCs radially migrate out of the sphere core and differentiate into radial glia cells (nestin positive), neurons (TUBB3 positive), oligodendrocytes (O4 positive) and astrocytes (GFAP positive). Cultivation during the test method is performed at 37C and 5% CO2 at a ph of 7.2-7.6.Exposure: 0.3 mm big hNPC are plated in the already prepared test conditions. Exposure starts at day 0 of differentiation and is continued over five days of differentiation until the experiment is terminated. Cells are fed with fresh medium at day 3 of differentiation. Therefore, half of the test condition solution (e.g. solvent control or compound dilution) is replaced by freshly prepared test condition solution.Test Method: Migration distance and cytotoxicity is determined after 72 hours based on brightfield images of each well. The assay is terminated by the assessment of cell viability and cytotoxicity as well as cell fixation after 120 h. Immunocytochemistry is performed for Hoechst positive nuclei, TUBB3 positive neurons and O4 positive oligodendrocytes. On the ICC images, migration after 120 hours, neuronal and oligodendrocyte number, neuronal morphology and neuron/oligodendrocyte specific migration is assessed. immunocytochemical staining (ICC) generates an image for each sphere. The plates are scanned using an automated high content imaging device and all nuclei and their positions are determined automatically based on their intensity and size. Images are imported to the Omnisphero software to run the image analysis that measures the following endpoints. The method is set up for 8 test conditions including 7 compound concentrations and one SC. […]

Compound | outcome
CC(C)(C)c1ccccc1OP(=O)(Oc1ccccc1)Oc1ccccc1 | inactive
CCCCOCCOP(=O)(OCCOCCCC)OCCOCCCC | inactive
O=S1(=O)OCC2C(CO1)C1(Cl)C(Cl)=C(Cl)C2(Cl)C1(Cl)Cl (stereo not given) | inactive
CCCCC(CC)COP(=O)(Oc1ccccc1)Oc1ccccc1 (stereo not given) | inactive
CCOP(=S)(OCC)SCSCC | inactive
CCOc1ccc(C(C)(C)COCc2cccc(Oc3ccccc3)c2)cc1 | inactive
CO/N=C(/C(=O)OC)c1ccccc1COc1ccccc1C | inactive
O=P(Oc1ccccc1)(Oc1ccccc1)Oc1ccccc1 | inactive
O=C(O)C(F)(OC(F)(F)C(F)(F)C(F)(F)F)C(F)(F)F (stereo not given) | inactive

Test system: IYD (gene 389434)
Experiment: CCTE_GLTED_hIYD: CCTE's human Iodotyrosine Deiodinase (xIYD) Inhibition Assay, Great Lakes Toxicology and Ecology Division (GLTED) Lab (AID 2284317; active = hit-call score of the fitted dose curve at least 0.9, where 1 is the maximum)
Conditions: not given
Experimental: CCTE_GLTED_hIYD is a cell-free, single-readout assay that uses human iodotyrosine deiodinase (hIYD) enzyme produced with baculovirus-insect cell system. The assay is based on iodide release measured by the Sandell-Kolthoff method and is run in 96-well plate format with assay plates run in triplicate (n=3) with measurements taken at 3 hours after chemical dosing. Platewise-normalization was used based on positive control (3-Nitro-L-tyrosine, MNT) and negative/solvent controls (DMSO, NaOH).CCTE_GLTED_hIYD is the assay component measured from the CCTE_GLTED_hIYD assay. It measures substrate involved in regulation of catalytic activity using spectrophotometry. The assay measures the deiodination activity of human IYD on the substrate monoiodotyrosine (MIT). After 3h incubation of substrate, enzyme, and test chemical, the components are applied to a 96-well Dowex column. Free iodide is not retained by the column and is separated from interfering assay components. The free iodide is measured by the Sandell-Kolthoff reaction in which the rate of reduction of cerium (Ce+4 to Ce+3) by arsenic (As+3 to As+5) is increased by the presence of iodide. This is observed as the loss of yellow color in the reaction and the quantified by the change in absorbance at 420 nm. The change in reaction rate is proportional to the amount of iodide present.Data from the assay component CCTE_GLTED_hIYD was analyzed at the assay endpoint CCTE_GLTED_hIYD in the positive analysis fitting direction relative to DMSO as the negative control and baseline of activity. […]
Human thyroxine binding globulin (TBG) assay, developed at Great Lakes Toxicology and Ecology Division (GLTED) within the EPA's Center for Computational Toxicology and Exposure (CCTE), is designed to test the chemicals' ability to displace T4 from the TBG protein. […] This work describes the utilization of ANSA fluorescence when bound to the protein to approximate binding affinity of chemicals through a reduction of fluorescence when ANSA is displaced. […]

Compound | outcome | AC50
CCCCc1ccc(O)cc1 | inactive | 
CCCCCCCc1ccc(O)cc1 |  | 52.4 µM (active)
O=c1ssc(Cl)c1Cl | inactive | 

Test system: not listed separately
Experiment: CCTE_Mundy_HCI_iCellGluta_NOG_NeuriteLength: CCTE's Neurite Outgrowth Assay in iCellGluta cells for Neurite Length, Mundy Lab (AID 2284318; active = hit-call score of the fitted dose curve at least 0.9, where 1 is the maximum)
Conditions: not given
Method in brief: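 Automated high-content imaging of betaIII-tubulin (Alexa Fluor-488) and Hoechst-stained cells gave neurite length, normalized to the DMSO baseline.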

Compound | outcome | AC50
O=C(O)C(F)(F)OC(F)(F)C(F)(F)OC(F)(F)C(=O)O | inactive | 
CCOP(=S)(OCC)SCSCC | inactive | 
CCOc1ccc(C(C)(C)COCc2cccc(Oc3ccccc3)c2)cc1 | inactive | 
CO/N=C(/C(=O)OC)c1ccccc1COc1ccccc1C |  | 19.7 µM (active)
O=C(O)C(F)(F)OC(F)(F)C(F)(F)OC(F)(F)F | inactive | 
O=C(O)C(F)(OC(F)(F)C(F)(F)C(F)(F)F)C(F)(F)F (stereo not given) | inactive | 
O=C(O)C=CC(F)(C(F)(F)F)C(F)(F)F | inactive | 

Test system: not listed separately
Experiment: CCTE_Deisenroth_5AR_NBTE_donor: CCTE's 5alpha-reductase NanoBRET Target Engagement Assay […], Deisenroth Lab (AID 2284319)
Conditions: actives raise or lower the signal
Method in brief: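 SRD5A2-NanoLuc, HEK293T, 20 h expression. Chemical 10 nM - 29.9 uM, 8 conc, duplicate; 3 h preincubation + 2 h testosterone tracer. Nano-Glo substrate plus extracellular NanoLuc inhibitor; donor lum 460 nm. DMSO baseline, bidirectional fit.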

Compound | outcome | AC50
CCCN(CCC)c1c([N+](=O)[O-])cc(C(C)C)cc1[N+](=O)[O-] | inactive | 
c1ccc2c(c1)Nc1ccccc1S2 | inactive | 
O=C(O)C1C(C(=O)O)C2(Cl)C(Cl)=C(Cl)C1(Cl)C2(Cl)Cl (stereo not given) | inactive | 
CCOP(=S)(OCC)SCSCC | inactive | 
ClC1=C(Cl)C2(Cl)C3C(Cl)C(Cl)CC3C1(Cl)C2(Cl)Cl (stereo not given) | inactive | 
CC1(C)CN=C(NN=C(/C=C/c2ccc(C(F)(F)F)cc2)/C=C/c2ccc(C(F)(F)F)cc2)NC1 |  | 50 µM (active)
O=P(OCC(Br)CBr)(OCC(Br)CBr)OCC(Br)CBr (stereo not given) | inactive | 

Test system: TTR (gene 7276)
Experiment: CCTE_GLTED_hTTR_0.5uM: CCTE's human Transthyretin (hTTR) Inhibition Assay, with 0.5uM TTR, Great Lakes Toxicology and Ecology Division (GLTED) Lab (AID 2284320)
Conditions: not given
Method in brief: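 Probe (ANSA) displacement from 0.5 uM human transthyretin was followed by fluorescence (ex 380, em 475) after a 2 h incubation with chemical. Activity was scored as signal loss and fitted positively relative to DMSO.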

Compound | AC50
OCC(F)(F)OC(F)(F)C(F)(F)OC(F)(F)C(F)(F)OC(F)(F)CO | 9.52 µM (active)
C=CC(=O)OCC(F)(F)C(F)F | 56.8 µM (active)
OCC(F)(F)OC(F)(F)C(F)(F)OC(F)(F)CO | 40.1 µM (active)
O=C(O)C(F)(F)OC(F)(F)C(F)(F)OC(F)(F)C(=O)O | 0.746 µM (active)
O=C(O)C(F)(F)OC(F)(F)C(F)(F)OC(F)(F)F | 3.59 µM (active)
COC(=O)C(F)(F)C(F)(F)OC(F)(C(F)(F)F)C(F)(F)OC(F)=C(F)F (stereo not given) | 0.977 µM (active)
OCC(F)(F)OC(F)(F)C(F)(F)OC(F)(F)C(F)(F)OC(F)(F)F | 51.7 µM (active)
O=C(O)C=CC(F)(C(F)(F)F)C(F)(F)F | 9.44 µM (active)
O=S(=O)(F)C(F)(F)C(F)(F)C(F)(F)C(F)(F)C(F)(F)C(F)(F)C(F)(F)C(F)(F)F | 55 µM (active)
